# Source: PubChem BioAssay (NCI)
# This is part of a sample that, as a whole, favours compounds with a hit. Of some 79,000 tested, about 15% had one in any assay. Values without a mark were called inactive. Calls of active or inactive are those of the source. Rule as the data show it: active = growth inhibition above about 70%; inactive = the rest. Where a SMILES comes first, the peptide text is derived from it. [ ]: non-standard residue; d: D form. The star is where a group is joined. mTyr = N[CH](Cc1cccc(O)c1)C(=O)O; Cbz = O=C(OCc1ccccc1)*; OBn = c1ccc(CO*)cc1
# Assay: NCI Yeast Anticancer Drug Screen. Data for the sgs1 mgt1 strain (AID 161);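 also: 0% = growth of cultures given vehicle only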
# Details: S. cerevisiae sgs1 mgt1 strain, at 5.0 µM (retest, dose inferred, filed as 0.5), active compounds read high
# In short: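 Mutant yeast exposed to compound; growth scored against vehicle-only wells.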
row,SMILES,growth inhibition
1,Cc1cc2c(cc1S(=O)(=O)O)C1C(C3C2C2(Cl)C(Cl)=C(Cl)C3(Cl)C2(Cl)Cl)C2(Cl)C(Cl)=C(Cl)C1(Cl)C2(Cl)Cl (centres undefined),27%
2,O=C1/C(=C/c2ccccc2)CNC/C1=C\c1ccccc1,-7%
3,Cc1ccc2c(c1)-c1cc(C)ccc1C2(O)c1ccccc1,6%
4,CCCc1cc2c(cc1COc1ccccc1C(=O)O)OCO2,-7%
5,O=C1OC(c2ccc3c(c2)OCO3)Sc2ccccc21 (centres undefined),1%
6,Cc1cc(NC(=S)SCc2ccc(Cl)cc2)ccc1F,2%
7,NC(=O)CC1CCC(c2ccccc2)CC1 (centres undefined),-1%
8,[O-]c1c2cc(-[n+]3c(-c4ccccc4)cc(-c4ccccc4)cc3-c3ccccc3)cc1CO[C@@H](c1ccccc1)[C@H](c1ccccc1)OCc1cccc(n1)CO[C@@H](c1ccccc1)[C@H](c1ccccc1)OC2,100% (active)
9,OCCN(CCO)c1cc(/C=C/c2ccnc3ccccc23)nc2ccccc12,12%
10,COC(=O)C(Cc1cccc(O)c1)NC(=O)C(CC(=O)OCc1ccccc1)NC(=O)OCc1ccccc1 (centres undefined) (Cbz-Asp(OBn)-[mTyr]-OMe; configuration not given here),2%
11,COc1cc[c]([Sn]([c]2ccc(OC)cc2)([c]2ccc(OC)cc2)[c]2ccc(OC)cc2)cc1,-5%
12,COC(=O)CCCCCOS(=O)(=O)c1ccc(C)cc1,-4%
13,O=S(=O)(C#Cc1ccccc1)c1ccccc1,24%
14,N#CC1(C#N)C(C#N)(C#N)C12CCCCCC2,39%
15,CCOC(=O)/C(C)=N/Nc1cc(Cl)ccc1O,4%
16,N/C(CC(=O)NOC(=O)c1ccccc1)=N/OC(=O)c1ccccc1,54%
17,C/C(=N\NC(=S)N1CCC(C)CC1)c1ncccn1,0%
18,Cc1ccc(S(=O)(=O)OCC(/C=N/NC(N)=O)OCOC(C)/C=N/NC(N)=O)cc1 (centres undefined),-4%
19,CN1COc2c(Cl)cc(Cl)cc2C1,0%
20,c1ccc2cc3c(cc2c1)Nc1c2ccccc2nc2cccc-3c12,24%
21,CCCCN(CCCC)S(=O)(=O)c1ccccc1,1%
22,Cc1cccc(N2C(c3ccccc3)c3ccc(C)cc3NS2=O)c1 (centres undefined),1%
23,CN(C)c1ccc(/C=N/c2nc(-c3ccccc3)cs2)cc1,5%
24,O=C1c2ccccc2-c2nc3ncccc3cc21,4%

# Same assay, conditions: S. cerevisiae sgs1 mgt1 strain, at 50.0 µM (retest, dose inferred, filed as 5.0), active compounds read high
row,SMILES,growth inhibition
1,CC(/C=N/NS(=O)(=O)c1ccc(C)cc1)=C(c1ccccc1)c1ccccc1,96% (active)
2,CCOC(=O)Cc1cc(=O)oc2c(CN3CCN(c4ccc(C)cc4)CC3)c(O)ccc12,87% (active)
3,Clc1ccc(/C=N\Nc2c3ccccc3nc3ccccc23)cc1Cl,38%
4,CNC(=O)c1cc(NC(=O)c2ccc(C(=O)Nc3cc(C(=O)NC)cc(C4=NCCN4)c3)cc2)cc(C2=NCCN2)c1,-3%
5,O=P1(O)c2ccccc2CS(=O)(=O)Cc2ccccc21,53%
6,CC1=C(C(=O)NCc2ccccc2)C(c2ccccc2[N+](=O)[O-])C(C(=O)NCc2ccccc2)=C(C)N1,-2%
7,Oc1ccc(C2CCCCC2)cc1,54%
8,CCN(CC)CCOc1cccc2c1C(=O)c1c(O)cccc1C2=O,54%
9,CCN(CC)C1Oc2cc3c(cc2C(c2ccc(OC)cc2)C1C)OCO3 (centres undefined),95% (active)
10,COc1ccc(C2C3CCCC(C(c4ccc(OC)cc4)N2C)C32NC(=O)NC2=O)cc1 (centres undefined),98% (active)
11,Clc1ccc(SSc2ccc(Cl)cn2)nc1,96% (active)
12,CN=c1sc2c(n1C)C(=O)c1ccccc1C2=O,49%
13,O=C(Nc1cccc(Cl)c1)OCCOC(=O)Nc1cccc(Cl)c1,100% (active)
14,O=[N+]([O-])c1ccc2c(c1)Cc1cc(Cl)ccc1-2,-2%
15,Cc1c(-c2ccccc2)ccnc1/C=N/NC(=S)NCCc1ccccc1,83% (active)
16,O=C(O)CCC(=O)NCCNC(=O)CC(=O)O,-63%
17,Cc1cc2c(cc1S(=O)(=O)O)C1C(C3C2C2(Cl)C(Cl)=C(Cl)C3(Cl)C2(Cl)Cl)C2(Cl)C(Cl)=C(Cl)C1(Cl)C2(Cl)Cl (centres undefined),87% (active)
18,O=C1/C(=C/c2ccccc2)CNC/C1=C\c1ccccc1,96% (active)
19,Cc1ccc2c(c1)-c1cc(C)ccc1C2(O)c1ccccc1,89% (active)
20,CCCc1cc2c(cc1COc1ccccc1C(=O)O)OCO2,25%

row,SMILES,growth inhibition
1,O=C1OC(c2ccc3c(c2)OCO3)Sc2ccccc21 (centres undefined),10%
2,Cc1cc(NC(=S)SCc2ccc(Cl)cc2)ccc1F,95% (active)
3,NC(=O)CC1CCC(c2ccccc2)CC1 (centres undefined),-14%
4,[O-]c1c2cc(-[n+]3c(-c4ccccc4)cc(-c4ccccc4)cc3-c3ccccc3)cc1CO[C@@H](c1ccccc1)[C@H](c1ccccc1)OCc1cccc(n1)CO[C@@H](c1ccccc1)[C@H](c1ccccc1)OC2,98% (active)
5,OCCN(CCO)c1cc(/C=C/c2ccnc3ccccc23)nc2ccccc12,47%
6,COC(=O)C(Cc1cccc(O)c1)NC(=O)C(CC(=O)OCc1ccccc1)NC(=O)OCc1ccccc1 (centres undefined) (Cbz-Asp(OBn)-[mTyr]-OMe; configuration not given here),87% (active)
7,COc1cc[c]([Sn]([c]2ccc(OC)cc2)([c]2ccc(OC)cc2)[c]2ccc(OC)cc2)cc1,-5%
8,COC(=O)CCCCCOS(=O)(=O)c1ccc(C)cc1,-3%
9,O=S(=O)(C#Cc1ccccc1)c1ccccc1,99% (active)
10,N#CC1(C#N)C(C#N)(C#N)C12CCCCCC2,99% (active)
11,CCOC(=O)/C(C)=N/Nc1cc(Cl)ccc1O,42%
12,N/C(CC(=O)NOC(=O)c1ccccc1)=N/OC(=O)c1ccccc1,62%
13,C/C(=N\NC(=S)N1CCC(C)CC1)c1ncccn1,98% (active)
14,Cc1ccc(S(=O)(=O)OCC(/C=N/NC(N)=O)OCOC(C)/C=N/NC(N)=O)cc1 (centres undefined),-8%
15,CN1COc2c(Cl)cc(Cl)cc2C1,91% (active)
16,c1ccc2cc3c(cc2c1)Nc1c2ccccc2nc2cccc-3c12,72% (active)
17,CCCCN(CCCC)S(=O)(=O)c1ccccc1,52%
18,Cc1cccc(N2C(c3ccccc3)c3ccc(C)cc3NS2=O)c1 (centres undefined),-2%
19,CN(C)c1ccc(/C=N/c2nc(-c3ccccc3)cs2)cc1,92% (active)
20,O=C1c2ccccc2-c2nc3ncccc3cc21,78% (active)
